The values below come from PubChem BioAssay.

The nature of assay [1]: P. berghei load reduction in hepatocytes – cell-based, HepG2, luciferase luminescence, HepG2 viability, primary screen (AID 624349; in the data active = parasite load remaining mostly below about 12%, no sharp cut-off; inactive = mostly above about 10%;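 note: 100% = mean of DMSO negative control wells on the same plate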). The conditions noted are these: P. berghei liver stage in HepG2, luciferase luminescence, concentration not given here; parasite load remaining: stronger effect = lower value; viability: measured here: HepG2 viability without parasites.
Assay [2] in a line: signal quenchers or enhancers, Cy5 substrate/SSB – biochemical, NIH Clinical Collection, E. coli SSB, artefact control for HCV NS3 helicase inhibitor project (AID 743268). Conditions: Cy5-oligo bound E. coli SSB, fluorescence interference.
Assay [3] has as its system Hepatitis C virus NS3 helicase. The assay is described as follows: blockers of NS3h binding to DNA – biochemical, fluorescence polarization, NIH Clinical Collection, primary screen (AID 743270). The conditions noted are these: NS3 helicase binding to Cy5-dT15 DNA, stronger effect = higher value, concentration not given here. A general note: Fluorescence polarisation rises when a labelled molecule tumbles more slowly, as on binding a larger partner.

Assay [4] addresses Single-stranded DNA-binding protein (Escherichia coli (strain K12)) (UniProt P0AGE0). The assay is described as follows: SSB-ssDNA binding inhibitors – biochemical, fluorescence polarization, NIH Clinical Collection, counter-screen for HCV NS3 helicase inhibitor project (AID 743271; in the data active = inhibition above about 28%). The conditions noted are these: E. coli SSB-DNA binding, stronger effect = higher value, concentration not given here.

A short description of assay [5]: compounds distorting NS3 helicase fluorescence signal – biochemical, NIH Clinical Collection, artefact control for HCV NS3 helicase inhibitor project (AID 743272).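 Note: HCV NS3 helicase with a Cy5 labelled single stranded DNA probe.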 The conditions noted are these: fluorescence interference counterscreen, HCV NS3 helicase assay; stronger effect = lower value.
The test system of assay [6] is Neuropilin-2 / VEGF-C interaction (human). The assay is described as follows: small molecules blocking Neuropilin-2/VEGF-C interaction – biochemical, microplate binding format, z-score (AID 743281). The conditions noted are these: microplate NRP2/VEGF-C binding assay; stronger effect = lower value.
Assay [7] in a line: Wnt pathway potentiators raising nuclear beta-catenin – imaging, WNT3A-conditioned medium, mouse C2C12, NPC library, primary screen (AID 1117326; in the data active = nuclear beta-catenin stimulation mostly above about 4.2%, no sharp cut-off; inactive = mostly below about 10%). The conditions noted are these: stronger effect = higher value.

The viability is a read-out of living cells in per cent, often relative to untreated cells. As a reminder, the inhibition is the change of the read-out against control, counted positive when it falls.

“And” between values parts separate entries of the source, which are not always exact repeats. Equal values may be shown once. The source made the active and inactive calls. Unless noted, the rule behind the calls is not given here.

With `Nc1c2c(nc3c1CCC3)CCCC2`, the parasite load remaining in assay [1] is 74.2% (inactive). In assay [1], the viability is 68.8%. For the same compound, the fluorescence ratio in assay [2] was 0.99 (inactive); in assay [5] it was 0.9 (inactive). Besides, the figures for the inhibition in assay [3] and in assay [4] were 2.77% (inactive) and 1.44% (inactive), respectively. The z-score in assay [6] was -0.236 (inactive). In addition, the nuclear beta-catenin stimulation in assay [7] (at 10 µM) is 0.3% (inactive); in assay [7] (stimulation, at 2 µM), 0.3%.

With `Cc1c(O)cccc1C(=O)N[C@@H](CSc1ccccc1)[C@H](O)CN1C[C@H]2CCCC[C@H]2C[C@H]1C(=O)NC(C)(C)C`, the parasite load remaining in assay [1] is 23.1% (inactive) and 3.4% (inactive). In addition, the viability in assay [1] is 69.9% and 65.5%. The fluorescence ratio in assay [2] was 0.95 (inactive); in assay [5], 0.94 (inactive). In addition, the inhibition was -4.36% (inactive) in assay [3] and 2.98% (inactive) in assay [4]. For the same compound, the z-score in assay [6] is 0.175 (inactive). Moreover, the nuclear beta-catenin stimulation in assay [7] (at 10 µM) was 2.3% (inactive); in assay [7] (stimulation, at 2 µM), -1.9%.

For the compound `O=C1c2cccc3c2[C@H](CCC3)CN1[C@@H]1CN2CCC1CC2`, in assay [1], the parasite load remaining was 80.1% (inactive). Besides, the viability in assay [1] is 69.6%. The values for the fluorescence ratio in assay [2] and in assay [5] were 0.94 (inactive) and 0.96 (inactive), respectively. For the same compound, the results for the inhibition in assay [3] and in assay [4] were -1.09% (inactive) and 9.84% (inactive), respectively. Besides, in assay [6], the z-score was -0.136 (inactive). The nuclear beta-catenin stimulation is 0.4% (inactive) in assay [7] (at 10 µM) and 1.5% in assay [7] (stimulation, at 2 µM).

For `CN1[C@@H]2CC[C@H]1CC(OC(=O)c1c[nH]c3ccccc13)C2` (stereo not given in full), in assay [1], the parasite load remaining was 118% (inactive) and 21.9% (inactive). The viability in assay [1] was 102% and 67.5%. For the same compound, the fluorescence ratio was 1.02 (inactive) in assay [2] and 0.9 (inactive) in assay [5]. Moreover, the inhibition in assay [3] was -3.56% (inactive); in assay [4], -3.95% (inactive). In addition, the z-score in assay [6] is -0.714 (inactive). In addition, the nuclear beta-catenin stimulation in assay [7] (at 10 µM) is 1.1% (inactive); in assay [7] (stimulation, at 2 µM) it was 1.6%.

In the case of `Cn1nnc2c(C(N)=O)ncn2c1=O`, the parasite load remaining in assay [1] is 106% (inactive) and 19.4% (inactive). Moreover, the viability in assay [1] is 79.6% and 80.5%. Also, the fluorescence ratio was 1.03 (inactive) in assay [2] and 0.9 (inactive) in assay [5]. In addition, the inhibition was -5.94% (inactive) in assay [3] and -0.87% (inactive) in assay [4]. The z-score in assay [6] is -0.72 (inactive). Besides, the nuclear beta-catenin stimulation is -1.7% (inactive) in assay [7] (at 10 µM) and 0% in assay [7] (stimulation, at 2 µM).

As for `CCN(CC)CC1CCCCN1CC(=O)N1c2ccccc2C(=O)Nc2cccnc21` (stereo not given), in assay [1], the parasite load remaining is 84.2% (inactive). Besides, in assay [1], the viability stood at 71.2%. Further, the fluorescence ratio in assay [2] and in assay [5] was 1.04 (inactive) throughout. Further, the inhibition in assay [3] is -2.77% (inactive); in assay [4], -2.41% (inactive). For the same compound, in assay [6], the z-score is -0.131 (inactive). Further, the nuclear beta-catenin stimulation in assay [7] (at 10 µM) was 6.3% (inactive); in assay [7] (stimulation, at 2 µM), 1.6%.

For the compound `CC(C)c1nc(CN(C)C(=O)N[C@H](C(=O)N[C@@H](Cc2ccccc2)C[C@H](O)[C@H](Cc2ccccc2)NC(=O)OCc2cncs2)C(C)C)cs1`, the parasite load remaining in assay [1] was 53.8% (inactive). Also, in assay [1], the viability came to 79.2%. The fluorescence ratio in assay [2] is 1.03 (inactive); in assay [5], 0.89 (inactive). Besides, the inhibition in assay [3] is 3.56% (inactive); in assay [4], 9.91% (inactive). The z-score in assay [6] is 0.723 (inactive). Further, the nuclear beta-catenin stimulation is 7.7% (inactive) in assay [7] (at 10 µM) and 5.1% in assay [7] (stimulation, at 2 µM).

As to `CCc1nn(CCCN2CCN(c3cccc(Cl)c3)CC2)c(=O)n1CCOc1ccccc1`, the parasite load remaining in assay [1] was 9.1% (inactive) and 13.5% (inactive). In assay [1], the viability was 58.6% and 64.5%. The fluorescence ratio was 0.98 (inactive) in assay [2] and 0.99 (inactive) in assay [5]. The inhibition in assay [3] was -1.19% (inactive); in assay [4], 3.75% (inactive). Besides, the z-score in assay [6] is 0.854 (inactive). The nuclear beta-catenin stimulation in assay [7] (at 10 µM) is -1% (inactive); in assay [7] (stimulation, at 2 µM) it was 3%.

As to `CN(C)CCCSc1ccccc1NC(=O)/C=C/c1ccccc1`, in assay [1], the parasite load remaining is 53.7% (inactive) and 10.2% (inactive). Besides, in assay [1], the viability was 56.6% and 65.5%. The figures for the fluorescence ratio in assay [2] and in assay [5] were 0.99 (inactive) and 0.97 (inactive), respectively. Further, the inhibition in assay [3] is 0.4% (inactive); in assay [4], -2.41% (inactive). In assay [6], the z-score was -0.209 (inactive). Besides, the nuclear beta-catenin stimulation in assay [7] (at 10 µM) was 1.7% (inactive); in assay [7] (stimulation, at 2 µM), 1.1%.

Turning to `CCc1c2c(nc3ccc(OC(=O)N4CCC(N5CCCCC5)CC4)cc13)-c1cc3c(c(=O)n1C2)COC(=O)[C@]3(O)CC`, in assay [1], the parasite load remaining is 136% (inactive) and 106% (inactive); the viability is 95.2% and 90.6%. Further, in assay [6], the z-score is -0.00941 (inactive). Also, in assay [7] (at 10 µM), the nuclear beta-catenin stimulation is 11.6% (inactive). The nuclear beta-catenin stimulation in assay [7] (stimulation, at 2 µM) turned out to be 1.5%.

In the case of `CC(C)(C#N)c1cc(Cn2cncn2)cc(C(C)(C)C#N)c1`, the parasite load remaining in assay [1] was 73.5% (inactive) and 47.4% (inactive). The viability in assay [1] was 67.1% and 158%. Besides, the fluorescence ratio is 0.93 (inactive) in assay [2] and 0.92 (inactive) in assay [5]. Moreover, the inhibition is -0.22% (inactive) in assay [3] and 1.18% (inactive) in assay [4]. The z-score in assay [6] is 1.38 (inactive). Also, the nuclear beta-catenin stimulation in assay [7] (at 10 µM) is 0.3% (inactive); in assay [7] (stimulation, at 2 µM), 1.7%.

With `CC(C)(C)NC(=O)[C@@H]1CN(Cc2cccnc2)CCN1C[C@@H](O)C[C@@H](Cc1ccccc1)C(=O)N[C@H]1c2ccccc2C[C@H]1O`, in assay [1], the parasite load remaining is 83.6% (inactive). The viability in assay [1] was 71%. In addition, the inhibition in assay [3] is -1.19% (inactive); in assay [4] it was 1.44% (inactive). Besides, the fluorescence ratio in assay [5] was 1.02 (inactive). For the same compound, in assay [6], the z-score is 0.687 (inactive). For the same compound, the nuclear beta-catenin stimulation was 1.8% (inactive) in assay [7] (at 10 µM) and 1.7% in assay [7] (stimulation, at 2 µM).

Regarding `NCC1CCC(C(=O)Oc2ccc(CCC(=O)O)cc2)CC1` (stereo not given), the parasite load remaining in assay [1] was 104% (inactive). The viability in assay [1] was 78.2%. Also, the fluorescence ratio was 1.02 (inactive) in assay [2] and 0.94 (inactive) in assay [5]. The results for the inhibition in assay [3] and in assay [4] were -1.98% (inactive) and -3.18% (inactive), respectively. For the same compound, the z-score in assay [6] is -0.934 (inactive). Moreover, the nuclear beta-catenin stimulation was 0.5% (inactive) in assay [7] (at 10 µM) and 1% in assay [7] (stimulation, at 2 µM).

`CCOc1cc(N)c(Cl)cc1C(=O)NCC1CN(Cc2ccc(F)cc2)CCO1` (stereo not given): the parasite load remaining in assay [1] is 29.6% (inactive). In assay [1], the viability is 70.5%. Besides, the results for the fluorescence ratio in assay [2] and in assay [5] were 0.99 (inactive) and 0.95 (inactive), respectively. Further, the inhibition in assay [3] was 1.19% (inactive); in assay [4], 4.52% (inactive). Moreover, the z-score in assay [6] was 0.948 (inactive). For the same compound, the nuclear beta-catenin stimulation in assay [7] (at 10 µM) is 2.5% (inactive); in assay [7] (stimulation, at 2 µM), 1.9%.

For `CN(CCOc1ccc(NS(C)(=O)=O)cc1)CCc1ccc(NS(C)(=O)=O)cc1`, in assay [1], the parasite load remaining was 94% (inactive) and 61.2% (inactive); the viability is 70% and 214%. Moreover, the z-score in assay [6] is -1.11 (inactive). Moreover, the nuclear beta-catenin stimulation in assay [7] (at 10 µM) was -0.7% (inactive). For the same compound, the nuclear beta-catenin stimulation in assay [7] (stimulation, at 2 µM) was 1.6%.

On to `COC(=O)C1=C(C)NC(C)=C(C(=O)O[C@@H]2CCCN(Cc3ccccc3)C2)[C@@H]1c1cccc([N+](=O)[O-])c1`, for which the parasite load remaining in assay [1] is 10.8% (inactive). Moreover, in assay [1], the viability is 55.9%. The fluorescence ratio in assay [2] was 0.96 (inactive); in assay [5], 0.94 (inactive). For the same compound, the inhibition in assay [3] was 3.56% (inactive); in assay [4] it was 5.29% (inactive). The z-score in assay [6] was 1.67 (inactive). Besides, the nuclear beta-catenin stimulation is 8.2% (inactive) in assay [7] (at 10 µM) and 5.8% in assay [7] (stimulation, at 2 µM).
